Rows were chosen to be rich in hits. Some 6.9% of all compounds tested hit in one or more screens of this group.
CSC inhib = cancer stem cell viability inhibitors, primary screen, luminescence; 300,000 tested, 1.1% active; inhibition, % at 7.5 µM; cancer stem cell-like cells viability; AID 2717, 2010; in the data active means inhibition above about 75%; inconclusive means no clear call, values can overlap the other calls; tested in HMLE shEcad cells
SKKanGAS inh = S. pyogenes SKKanGAS growth inhibitors in kanamycin, primary screen, streptokinase expression inhibitor project, SKKanGAS strain, BacTiter-Glo luminescence | 6 h | inhibition, % at 7.5 µM | 300,000 tested, 1.3% active | AID 1662, 2009;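 active means mean replicate score, as percent of positive control median, at least 50; inconclusive means mean below 50 but one replicate at or above 50; inactive means mean and every replicate below 50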;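 further: strain carries kanamycin resistance gene driven by streptokinase promoter and grows in 40 µg/ml kanamycin; loss of luminescence reflects streptokinase promoter inhibition or plain growth inhibition; 0% = median of DMSO wells and 100% = positive control at its reference dose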
GRIN3A LBD mod = binders of NR3A ligand-binding domain, primary screen, biophysical, differential scanning fluorimetry, uHTS; Glutamate receptor ionotropic, NMDA 3A (GRIN3A) ligand-binding domain; NR3A LBD differential scanning fluorimetry, Tm shift; 0% = protein alone, 100% = glycine-bound protein; Tm shift relative to glycine control, % at 25 µM; 340,000 tested, 2.5% active; AID 1259313, 2017;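 active means melting temperature shift of at least 10% of the positive control shift, at one fixed dose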
Mdm2 MdmX PPI = inhibitors of human Mdm2-MdmX association, primary screen, cell-based, luminescence, split luciferase, SaOS-2, uHTS; Protein Mdm4 (Homo sapiens) + E3 ubiquitin-protein ligase Mdm2 (Homo sapiens), …; SaOS-2 split-luciferase Mdm2/MdmX complementation; inhibition, % at 8 µM; 330,000 tested, 3% active;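 active means inhibition of at least 50% at 8 µM in the primary screen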
Beta cell apopt = inhibitors of cytokine-induced beta cell apoptosis, primary screen, luminescence; AID 435005, 2010; protection from apoptosis, % (no concentration beside the values); INS-1E cytokine-induced death, ATP luminescence, 48 h; percent of positive-control rescue, neutral wells zero; 300,000 tested, 0.8% active;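 active means Every replicate reaches about 75%, or at least half do and their mean reaches it too, limit read from the data; inconclusive means At least half of replicates reach the limit but their mean does not; inactive means Under half of replicates reach the limit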;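 further: 0% = cytokine-treated negative control wells and 100% = positive control rescue; higher means more ATP so stronger rescue from cytokine killing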
MPTP inh = mitochondrial permeability transition pore inhibitors, primary screen, biochemical, isolated mouse mitochondria, absorbance. Ca2+ swelling absorbance, 30 min. inhibition, % at 10 µM. 360,000 tested, 1.4% active. AID 602449, 2012;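 active means inhibition of 50% or more, scaled per plate between neutral and stimulator controls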;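 further: 0% = DMSO wells given calcium and 100% = 1 mM EGTA wells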
Mdm2-MdmX conf = Mdm2-MdmX complex disruptors, retested hits, confirmation, luminescence, single concentration; Mdm2-MdmX binding, luminescent assay; shares compounds with Mdm2 MdmX PPI; 10,000 tested, 55% active; AID 489028, 2010; inhibition, % at 8 µM; in the data active means inhibition above about 40%
FLuc counter = full-length luciferase signal inhibition, confirmation, counter-screen for Mdm2/MdmX interaction inhibitor project, cell-based, single concentration, SaOS-2; 6,200 tested, 77% active; inhibition, % at 8 µM; shares compounds with Mdm2 MdmX PPI; SaOS-2 full-length luciferase counterscreen, luminescence;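 active means mean inhibition at 8 µM reaching about 37%, which flags the compound as non-specific, limit read from the data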;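 further: p53-null SaOS-2 cells with luciferase driven by a doxycycline-inducible promoter; compound on cells about two nights before reading with doxycycline added after day one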
Active calls of the source: *; ? = inconclusive; · = not tested or not shown.

SMILES	CSC inhib	SKKanGAS inh	GRIN3A LBD mod	Mdm2 MdmX PPI	Beta cell apopt	MPTP inh	Mdm2-MdmX conf	FLuc counter
Nc1[nH]n2c(=O)c3c(nc2c1N=Nc1ccc(Cl)cc1)CCCC3	41	83*	2	53*	-1	5	26	·
CC(=O)Nc1ccc(NC(=O)CSc2n[nH]c(-c3cccs3)n2)cc1	1	-15	8	0	0	-2	·	·
CC(C)(C)OC(=O)NCc1ccc(NC(=O)c2nc[nH]c2C(=O)N[C@@H](Cc2ccccc2)C(=O)OCc2ccccc2)cc1	-25	21	1	60*	-1	0	16	·
CNc1nc(-c2ccc([N+](=O)[O-])cc2)cs1	10	2	0	-5	-4	-4	·	·
Cc1ccc(CNC(=O)CS(=O)(=O)c2cn(CC(=O)N3CCOCC3)c3ccccc23)cc1	-2	6	-2	10	0	-1	·	·
CC12CCC(=O)N1C(C(=O)Nc1cc(C(F)(F)F)ccc1N1CCCCC1)CS2 (centres undefined)	5	23	4	-21	2	-1	·	·
COCc1cc(=O)[nH]c(SCCS(=O)(=O)c2ccc(Cl)cc2Cl)n1	68	6	-1	42	7	3	·	·
COc1ccc(S(=O)(=O)Cc2ccc(C(=O)N3CCN(c4cccc(C)c4C)CC3)o2)cc1	72	6	-5	63*	·	0	61*	47*
COc1ccc(-c2sc3ccc(OC)cc3c2-c2ccc(O)cc2)cc1	·	·	9	27	12	1	·	·
CCOC(=O)CSc1cccc2cccnc12	37	2	-2	77*	16	-5	14	·
CC(=O)Nc1cccc(NC(=O)CSc2nnc(NC(=O)C3CC3)s2)c1	-7	1	2	15	-5	0	·	·
O=C(NCCc1ccccc1)c1ccc2c(c1)OCCCO2	10	2	1	97*	3	-2	94*	52*
Cc1cc(C)nc(-n2nc(C)c(Br)c2Nc2ccc(Br)cc2)n1	1	33	0	11	-2	2	·	·
Cc1csc(NC(=O)Cc2coc3cc(C)c(C(C)C)cc23)n1	·	23	-4	80*	3	0	69*	57*
Cc1nc(N2CCN(c3ccccn3)CC2)c2c(C)c(C(=O)N3CCN(c4ccc(F)cc4)CC3)sc2n1	·	36	1	38	6	0	·	·
Brc1ccccc1-c1nnc2sc(-c3ccc4c(c3)OCCO4)nn12	52	8	-2	51*	9	2	62*	61*
Oc1ccc(-c2nc3c4c(ncn3n2)-c2ccccc2CC42CCCC2)cc1	-6	95*	61*	78*	-5	18	6	·
CCOC(=O)N1CCN(C(=O)C2CCN(C(=O)c3ccc(C(C)(C)C)cc3)CC2)CC1	-13	-2	0	25	2	0	·	·
Cc1cc(C2=NNC(=Nc3ccccc3)SC2)c(C)n1C	-13	3	2	-90	-13	0	·	·
Cc1ccccc1OCc1n(CC(=O)OC2CC(C)CCC2C(C)C)c2ccccc2[n+]1C (centres undefined)	10	20	-9	65*	114*	8	99*	60*
CC1CCC2(CC1)NC(=O)N(CC(=O)NC(=O)Nc1ccc3c(c1)OCCO3)C2=O (centres undefined)	-2	14	-3	-5	-2	2	·	·
O=C(NCCc1ccc(Cl)cc1)c1ccc2nc[nH]c2c1	-6	2	-8	-33	-11	2	·	·
Cc1ccc2c(c1)C(=O)N1[C@H]3c4cc(C)ccc4OC[C@@H]3[C@H](c3ccccc3)[C@]1(C)C(=O)N2	43	·	-1	54*	7	-2	43*	38*
